From PubChem BioAssay (EPA / NIEHS)
Inconclusive results are not listed. Active and inactive are the calls of the source. The calls were made as follows: active = hit-call score of the fitted dose curve at least 0.9, where 1 is the maximum; inconclusive = response in the unintended direction; inactive = score below 0.9.

Assays:
[1] = molecular target: Androgen receptor (Homo sapiens) (UniProt P10275); test: ATG_AR_TRANS: Attagene TRANS-FACTORIAL HepG2 Assay for human Androgen Receptor (AR) (AID 2282973); settings: HepG2 Attagene TRANS-FACTORIAL AR reporter transcription
Sequence of Androgen receptor (Homo sapiens) (P10275 whole entry, looked up, the tested form may be a part): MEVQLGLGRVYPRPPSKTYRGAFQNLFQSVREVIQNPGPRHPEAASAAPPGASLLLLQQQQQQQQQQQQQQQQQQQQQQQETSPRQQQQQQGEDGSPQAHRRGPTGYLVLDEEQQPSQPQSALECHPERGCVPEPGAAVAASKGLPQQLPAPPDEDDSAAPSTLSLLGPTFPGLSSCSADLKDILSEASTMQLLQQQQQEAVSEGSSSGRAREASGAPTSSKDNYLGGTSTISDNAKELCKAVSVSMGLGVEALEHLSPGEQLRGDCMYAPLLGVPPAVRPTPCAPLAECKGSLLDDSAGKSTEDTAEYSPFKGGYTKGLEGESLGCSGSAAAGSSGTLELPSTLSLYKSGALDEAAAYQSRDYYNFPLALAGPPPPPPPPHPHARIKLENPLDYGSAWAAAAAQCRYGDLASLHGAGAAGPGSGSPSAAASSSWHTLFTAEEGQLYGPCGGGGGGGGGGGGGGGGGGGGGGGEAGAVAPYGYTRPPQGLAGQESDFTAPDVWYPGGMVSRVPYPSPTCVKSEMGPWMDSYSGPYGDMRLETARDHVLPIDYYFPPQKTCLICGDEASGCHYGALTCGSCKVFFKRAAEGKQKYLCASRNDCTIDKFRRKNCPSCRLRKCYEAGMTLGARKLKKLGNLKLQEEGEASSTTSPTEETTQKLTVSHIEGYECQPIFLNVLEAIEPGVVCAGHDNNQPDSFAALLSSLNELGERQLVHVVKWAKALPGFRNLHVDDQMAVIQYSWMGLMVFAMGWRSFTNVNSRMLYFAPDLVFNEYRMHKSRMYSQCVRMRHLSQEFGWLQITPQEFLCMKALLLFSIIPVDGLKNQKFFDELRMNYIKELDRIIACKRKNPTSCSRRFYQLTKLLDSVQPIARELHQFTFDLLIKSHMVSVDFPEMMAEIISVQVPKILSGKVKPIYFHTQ
Method in brief: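 HepG2 cells transiently transfected with AR-Gal4 chimera and GAL4-UAS reporter units; chemical exposure 24 h. Reporter mRNA quantified by RT-PCR with fluorescent labelling and capillary electrophoresis; gain-of-signal fitted against DMSO.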

[2] = molecular target: human Phosphatase and Tensin Homolog (PTEN), PTEN (gene 5728) (UniProt P60484); test: NVS_ENZ_hPTEN: NovaScreen (NVS) Enzymatic Assay for human Phosphatase and Tensin Homolog (PTEN) (AID 2283203)
Sequence of human Phosphatase and Tensin Homolog (PTEN), PTEN (gene 5728) (P60484 whole entry, looked up): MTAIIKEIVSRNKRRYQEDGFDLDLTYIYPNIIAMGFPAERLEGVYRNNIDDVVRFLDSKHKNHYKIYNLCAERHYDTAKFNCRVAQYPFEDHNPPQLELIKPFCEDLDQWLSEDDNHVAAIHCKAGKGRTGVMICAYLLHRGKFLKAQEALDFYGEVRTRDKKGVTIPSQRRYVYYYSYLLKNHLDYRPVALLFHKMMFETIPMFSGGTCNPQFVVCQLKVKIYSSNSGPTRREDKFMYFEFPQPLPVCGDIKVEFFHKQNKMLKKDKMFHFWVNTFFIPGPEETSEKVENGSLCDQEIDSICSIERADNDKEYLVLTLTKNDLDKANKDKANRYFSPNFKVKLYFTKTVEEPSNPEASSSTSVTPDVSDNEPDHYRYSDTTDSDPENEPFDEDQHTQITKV
Method in brief: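 Loss of fluorescent product signal after mobility-shift separation reports PTEN activity, recombinant human enzyme, 1 h after compound addition. Single 25 uM duplicate screen, then concentration-response on actives; DMSO baseline.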

[3] = system: rat Monoamine Oxidase, MAO-A, Central (MAOAC), gene 29253; test: NVS_ENZ_rMAOAC: NovaScreen (NVS) Enzymatic Assay for rat Monoamine Oxidase, MAO-A, Central (MAOAC) (AID 2283243);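 also: potency refers to inhibition seen as signal drop below DMSO baseline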
Method in brief: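 Lysate-based radiometric enzyme assay using rat brain tissue; 1.5 h treatment; 25 uM single-point duplicate screen, concentration-response follow-up; loss of signal versus DMSO.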

[4] = molecular target: human Raf-1 Proto-Oncogene, serine/threonine Kinase (RAF1), RAF1 (gene 5894) (UniProt P04049); test: NVS_ENZ_hRAF1: NovaScreen (NVS) Enzymatic Assay for human Raf-1 Proto-Oncogene, serine/threonine Kinase (RAF1) (AID 2283216)
Sequence of human Raf-1 Proto-Oncogene, serine/threonine Kinase (RAF1), RAF1 (gene 5894) (P04049 whole entry, looked up): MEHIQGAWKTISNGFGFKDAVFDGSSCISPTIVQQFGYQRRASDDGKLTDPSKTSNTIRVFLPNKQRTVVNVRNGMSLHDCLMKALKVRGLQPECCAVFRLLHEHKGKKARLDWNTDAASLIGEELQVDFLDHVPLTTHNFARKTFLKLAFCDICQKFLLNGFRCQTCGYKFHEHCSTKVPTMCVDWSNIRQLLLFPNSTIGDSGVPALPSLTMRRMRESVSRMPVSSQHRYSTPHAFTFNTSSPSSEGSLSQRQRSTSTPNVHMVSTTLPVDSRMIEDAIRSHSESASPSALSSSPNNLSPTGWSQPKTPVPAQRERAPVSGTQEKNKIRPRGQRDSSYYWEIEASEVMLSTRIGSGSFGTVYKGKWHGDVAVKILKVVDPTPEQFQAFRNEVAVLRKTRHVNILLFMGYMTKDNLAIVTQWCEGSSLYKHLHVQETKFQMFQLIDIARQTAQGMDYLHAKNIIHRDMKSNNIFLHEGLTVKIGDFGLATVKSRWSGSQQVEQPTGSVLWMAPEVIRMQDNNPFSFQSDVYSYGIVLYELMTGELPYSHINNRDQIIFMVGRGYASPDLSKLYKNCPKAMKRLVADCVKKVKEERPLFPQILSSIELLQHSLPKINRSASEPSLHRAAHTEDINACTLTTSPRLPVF
Method in brief: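 Single-point screening at 25 uM (duplicate), followed by singleton concentration-response to 50 uM maximum for chemicals exceeding threshold. Enzyme activity from fluorescent substrate-product mobility-shift separation after 1 h, relative to DMSO.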

[5] = molecular target: rat Acetylcholinesterase (AChE), Ache (gene 83817) (UniProt P37136); test: NVS_ENZ_rAChE: NovaScreen (NVS) Enzymatic Assay for rat Acetylcholinesterase (AChE) (AID 2283233)
Sequence of rat Acetylcholinesterase (AChE), Ache (gene 83817) (P37136 whole entry, looked up): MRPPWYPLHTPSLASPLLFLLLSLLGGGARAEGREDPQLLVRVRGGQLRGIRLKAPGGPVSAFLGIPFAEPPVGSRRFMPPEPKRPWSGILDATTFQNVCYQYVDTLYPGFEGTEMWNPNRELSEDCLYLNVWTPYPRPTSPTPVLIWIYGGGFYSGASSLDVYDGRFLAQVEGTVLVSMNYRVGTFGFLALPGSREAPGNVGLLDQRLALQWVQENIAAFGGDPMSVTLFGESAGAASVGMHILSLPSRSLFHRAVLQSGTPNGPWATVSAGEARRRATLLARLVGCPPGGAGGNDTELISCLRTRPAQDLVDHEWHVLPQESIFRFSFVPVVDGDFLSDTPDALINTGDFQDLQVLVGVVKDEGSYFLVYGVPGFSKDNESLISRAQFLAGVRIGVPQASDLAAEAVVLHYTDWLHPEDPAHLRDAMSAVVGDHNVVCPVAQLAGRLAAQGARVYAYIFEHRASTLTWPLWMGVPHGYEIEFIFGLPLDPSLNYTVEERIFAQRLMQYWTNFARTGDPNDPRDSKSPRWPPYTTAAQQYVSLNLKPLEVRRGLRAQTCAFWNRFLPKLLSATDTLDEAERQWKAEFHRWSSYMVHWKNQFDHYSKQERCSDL
Method in brief: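 Compounds first screened at 25 uM in duplicate, then those passing threshold tested in concentration series up to 50 uM, against AChE from rat brain membranes. Enzyme activity read by absorbance at 0.33 h; inhibition scored versus DMSO.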

[6] = molecular target: Voltage-dependent N-type calcium channel subunit alpha-1B (Rattus norvegicus) (UniProt Q02294); test: NVS_IC_rCaChN: NovaScreen (NVS) Ion Channel Assay for rat Calcium Channel, Type N (CaChN) (AID 2283317)
[7] = system: rat Monoamine Oxidase, MAO-A, Peripheral (MAOAP), gene 29253; test: NVS_ENZ_rMAOAP: NovaScreen (NVS) Enzymatic Assay for rat Monoamine Oxidase, MAO-A, Peripheral (MAOAP) (AID 2283237)
Method in brief: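 Scintillation counting tracked MAO-A activity in a cell-free rat liver mitochondrial membrane prep, read 1.17 hours after compound addition. Single-point duplicate testing at 25 uM preceded concentration-response follow-up; activity was fitted relative to DMSO.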

[8] = molecular target: rat Monoamine Oxidase, MAO-B, Peripheral (MAOBP), Maob (gene 25750) (UniProt P19643); test: NVS_ENZ_rMAOBP: NovaScreen (NVS) Enzymatic Assay for rat Monoamine Oxidase, MAO-B, Peripheral (MAOBP) (AID 2283242)
Sequence of rat Monoamine Oxidase, MAO-B, Peripheral (MAOBP), Maob (gene 25750) (P19643 whole entry, looked up): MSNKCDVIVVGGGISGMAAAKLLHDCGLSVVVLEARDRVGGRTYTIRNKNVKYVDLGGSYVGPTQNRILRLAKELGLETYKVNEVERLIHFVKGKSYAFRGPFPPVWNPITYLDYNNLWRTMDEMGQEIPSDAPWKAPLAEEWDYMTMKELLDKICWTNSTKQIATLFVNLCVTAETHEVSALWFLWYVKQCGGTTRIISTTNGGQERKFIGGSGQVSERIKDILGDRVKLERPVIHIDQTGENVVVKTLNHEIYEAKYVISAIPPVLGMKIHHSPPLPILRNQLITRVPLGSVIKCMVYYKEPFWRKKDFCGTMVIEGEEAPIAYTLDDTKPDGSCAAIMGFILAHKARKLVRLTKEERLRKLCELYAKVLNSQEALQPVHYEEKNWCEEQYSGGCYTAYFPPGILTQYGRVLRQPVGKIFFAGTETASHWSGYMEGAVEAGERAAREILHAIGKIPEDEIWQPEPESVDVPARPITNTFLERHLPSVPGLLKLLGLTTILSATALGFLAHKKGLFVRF

[9] = molecular target: human Protein Tyrosine Phosphatase Receptor Type C (PTPRC), PTPRC (gene 5788) (UniProt P08575); test: NVS_ENZ_hPTPRC: NovaScreen (NVS) Enzymatic Assay for human Protein Tyrosine Phosphatase Receptor Type C (PTPRC) (AID 2283212)
Sequence of human Protein Tyrosine Phosphatase Receptor Type C (PTPRC), PTPRC (gene 5788) (P08575 whole entry, looked up): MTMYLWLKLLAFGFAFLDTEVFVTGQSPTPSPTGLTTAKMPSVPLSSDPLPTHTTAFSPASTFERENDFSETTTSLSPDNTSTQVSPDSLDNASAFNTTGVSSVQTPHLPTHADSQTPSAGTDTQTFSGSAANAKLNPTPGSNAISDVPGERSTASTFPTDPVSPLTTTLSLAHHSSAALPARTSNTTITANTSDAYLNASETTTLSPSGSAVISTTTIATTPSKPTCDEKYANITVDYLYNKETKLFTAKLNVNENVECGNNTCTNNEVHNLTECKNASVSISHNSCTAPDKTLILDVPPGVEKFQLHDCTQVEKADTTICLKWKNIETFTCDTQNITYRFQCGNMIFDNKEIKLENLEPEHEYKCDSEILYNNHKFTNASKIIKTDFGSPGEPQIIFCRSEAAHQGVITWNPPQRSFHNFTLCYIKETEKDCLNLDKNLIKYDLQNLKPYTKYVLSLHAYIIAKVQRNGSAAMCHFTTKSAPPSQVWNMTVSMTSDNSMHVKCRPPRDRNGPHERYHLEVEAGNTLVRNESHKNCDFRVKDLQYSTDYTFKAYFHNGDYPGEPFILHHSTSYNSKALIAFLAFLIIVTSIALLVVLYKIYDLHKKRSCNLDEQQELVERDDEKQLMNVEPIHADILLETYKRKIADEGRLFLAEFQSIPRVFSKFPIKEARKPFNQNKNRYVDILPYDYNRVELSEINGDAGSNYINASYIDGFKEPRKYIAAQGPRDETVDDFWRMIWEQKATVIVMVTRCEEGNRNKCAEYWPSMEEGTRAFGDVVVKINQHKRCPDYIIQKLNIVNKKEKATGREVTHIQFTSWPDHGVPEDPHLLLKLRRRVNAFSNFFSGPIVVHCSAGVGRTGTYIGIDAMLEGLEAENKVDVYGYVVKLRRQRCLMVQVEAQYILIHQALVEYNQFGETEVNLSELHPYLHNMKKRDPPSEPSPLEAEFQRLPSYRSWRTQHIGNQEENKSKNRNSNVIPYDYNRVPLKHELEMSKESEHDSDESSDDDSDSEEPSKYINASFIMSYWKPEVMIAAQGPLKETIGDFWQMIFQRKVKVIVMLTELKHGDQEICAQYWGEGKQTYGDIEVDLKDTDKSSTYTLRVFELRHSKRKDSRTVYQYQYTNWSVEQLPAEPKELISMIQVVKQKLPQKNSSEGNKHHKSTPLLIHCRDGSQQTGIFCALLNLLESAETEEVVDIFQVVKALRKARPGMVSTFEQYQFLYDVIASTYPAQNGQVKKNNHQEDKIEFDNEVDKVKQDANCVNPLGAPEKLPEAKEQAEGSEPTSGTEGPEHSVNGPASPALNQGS
Method in brief: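 Absorbance-based phosphatase activity of human PTPRC protein extracted from yeast was measured 1 h post-dosing. Compounds first tested at 25 uM in duplicate, then those passing threshold in singleton concentration series to 50 uM.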

[10] = molecular target: bovine Gamma-Aminobutyric Acid Type A Receptor BDZ, alpha 1 site (GABARa1), GABRA1 (gene 780973) (UniProt P08219); test: NVS_LGIC_bGABARa1: NovaScreen (NVS) Ligand-Gated Ion Channel Assay for bovine Gamma-Aminobutyric Acid Type A Receptor BDZ, alpha 1 site (GABARa1) (AID 2283321)
Method in brief: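 Bovine cortex membrane preparation, benzodiazepine site on GABA-A alpha1; specific radioligand displacement read after 0.75 h by filtration and scintillation. Screen at 25 uM, then singleton titrations up to 50 uM; DMSO baseline.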

[11] = molecular target: Norway rat Vesicular Monoamine Transporter (VMAT2), neurotransmitter transporter, Slc18a2 (gene 25549) (UniProt Q01827); test: NVS_TR_rVMAT2: NovaScreen (NVS) Transporter Assay for Norway rat Vesicular Monoamine Transporter (VMAT2), neurotransmitter transporter (AID 2283376);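 also: actives lower the bound radioligand signal below the DMSO level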
Sequence of Norway rat Vesicular Monoamine Transporter (VMAT2), neurotransmitter transporter, Slc18a2 (gene 25549) (Q01827 whole entry, looked up): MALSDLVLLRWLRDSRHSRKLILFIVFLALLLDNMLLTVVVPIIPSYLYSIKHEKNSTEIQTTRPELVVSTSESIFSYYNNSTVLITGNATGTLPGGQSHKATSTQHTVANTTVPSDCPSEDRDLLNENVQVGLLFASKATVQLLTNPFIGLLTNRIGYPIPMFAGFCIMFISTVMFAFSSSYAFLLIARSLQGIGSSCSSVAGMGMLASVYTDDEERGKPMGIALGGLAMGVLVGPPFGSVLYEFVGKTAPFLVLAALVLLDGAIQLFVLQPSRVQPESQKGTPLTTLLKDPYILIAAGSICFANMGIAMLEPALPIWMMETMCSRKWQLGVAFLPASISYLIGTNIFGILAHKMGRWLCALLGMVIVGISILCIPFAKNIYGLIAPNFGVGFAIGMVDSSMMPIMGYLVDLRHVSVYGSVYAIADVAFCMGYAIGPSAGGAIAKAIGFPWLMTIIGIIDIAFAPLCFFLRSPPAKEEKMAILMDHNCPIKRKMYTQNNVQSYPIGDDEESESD
Method in brief: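 Using rat forebrain membranes, specific radioligand binding to VMAT2 was measured by filtration and scintillation counting after 1 hour. Chemicals screened at 25 uM in duplicate, actives retested in concentration series, DMSO baseline.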

[12] = molecular target: rat Monoamine Oxidase, MAO-B, Central (MAOBC), Maob (gene 25750) (UniProt P19643); test: NVS_ENZ_rMAOBC: NovaScreen (NVS) Enzymatic Assay for rat Monoamine Oxidase, MAO-B, Central (MAOBC) (AID 2283238)
Method in brief: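 Actives from a duplicate 25 uM screen went on to singleton concentration-response with a 50 uM maximum. Enzyme source was rat brain tissue MAO-B, assayed cell-free. Radiolabelled product was counted by scintillation 1.17 h post-dose, with signal loss relative to DMSO.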

Q: What does the source list for `CC1CCC(C(C)(C)O)CC1` (stereo not given)?
A: outcome [1]: inactive; AC50 [2]: 1.56 µM (active)

Q: What does the source list for `O=C1c2ccc(O)c(O)c2C(=O)c2c(O)ccc(O)c21`?
A: outcome [1]: inactive; outcome [3]: inactive

Q: Which outcome [1] does the source give for `C#CC(O)C(CC)CCCC` (stereo not given) here?
A: inactive

Q: What about the outcome [4] of the same molecule?
A: inactive

Q: `CN[C@H]1CC[C@@H](c2ccc(Cl)c(Cl)c2)c2ccc(S(N)(=O)=O)cc21` was tested. Which outcome [1] did it give?
A: inactive

Q: And the AC50 [5]?
A: 25 µM (active)

Q: And the outcome [6]?
A: inactive

Q: Which outcome [1] does the source give for `CC(C)CCOCCC(C)C` here?
A: inactive

Q: And the outcome [2]?
A: inactive

Q: How did the outcome [1] turn out when `O=[N+]([O-])c1ccc(CO)cc1` was run?
A: inactive

Q: What about the outcome [2] of the same molecule?
A: inactive

Q: Which outcome [1] does the source give for `CCCCC(CC)C(=O)OCCOCCOCCOC(=O)C(CC)CCCC` (stereo not given) here?
A: inactive

Q: What about the outcome [7] of the same molecule?
A: inactive

Q: What about the outcome [3] of the same molecule?
A: inactive

Q: What does the source list for `CCOC=C(C(=O)OCC)C(=O)OCC`?
A: outcome [1]: inactive; outcome [2]: inactive

Q: `CC(C)=CCCC(C)O` (stereo not given) was tested. Which outcome [1] did it give?
A: inactive

Q: What about the outcome [2] of the same molecule?
A: inactive

Q: What does the source list for `CC/C=C\C/C=C\C/C=C\CCCCCCCC(=O)OC`?
A: outcome [1]: inactive; AC50 [2]: 9.64 µM (active)

Q: Which outcome [1] does the source give for `CCCCCCc1ccc(O)cc1O` here?
A: inactive

Q: And the AC50 [7]?
A: 25 µM (active)

Q: What about the AC50 [3] of the same molecule?
A: 16.5 µM (active)

Q: `Fc1ccccc1[C@@H](F)COC1CCC(Nc2ncnc3[nH]ncc23)CC1` (stereo not given in full) was tested. Which outcome [1] did it give?
A: inactive

Q: And the outcome [7]?
A: inactive

Q: What about the AC50 [8] of the same molecule?
A: 7.67 µM (active)

Q: `CCOC(=O)COc1cc(-n2ncc(C(F)(F)F)c(C)c2=O)c(F)cc1Cl` was tested. Which outcome [1] did it give?
A: inactive

Q: What about the outcome [4] of the same molecule?
A: inactive

Q: And the outcome [7]?
A: inactive

Q: How did the outcome [1] turn out when `CN(C[C@@H](CC[N+]12CCC(C3CCCCC3)(CC1)CC2)c1ccc(Cl)c(Cl)c1)C(=O)c1cc(C(F)(F)F)cc(C(F)(F)F)c1` was run?
A: inactive

Q: And the AC50 [2]?
A: 16.2 µM (active)

Q: What about the outcome [9] of the same molecule?
A: inactive

Q: And the AC50 [7]?
A: 36.8 µM (active)

Q: And the outcome [10]?
A: inactive

Q: `O=S1(=O)CC(Cl)(Cl)C(Cl)(Cl)C1` was tested. Which outcome [1] did it give?
A: inactive

Q: And the AC50 [5]?
A: 26.1 µM (active)

Q: What about the outcome [3] of the same molecule?
A: inactive

Q: With `O=c1c(-c2ccc(O)cc2)coc2cc(O)ccc12` as the molecule, how does the outcome [1] read?
A: inactive

Q: And the outcome [8]?
A: inactive

Q: `O=C(c1ccccc1)C1CCCCC1` was tested. Which outcome [1] did it give?
A: inactive

Q: And the outcome [9]?
A: inactive

Q: What about the outcome [8] of the same molecule?
A: inactive

Q: Which results are given for `CCOC(=O)C1=NN(c2ccc(Cl)cc2Cl)C(C)(C(=O)OCC)C1` (stereo not given)?
A: outcome [1]: inactive; outcome [2]: inactive; AC50 [11]: 15.5 µM (active)

Q: For `CCc1cccc(C)c1N(C(=O)CS(=O)(=O)O)C(C)COC` (stereo not given), which outcome [1] is on record?
A: inactive

Q: What about the outcome [2] of the same molecule?
A: inactive

Q: `CCCCCCCCC(C)=O` was tested. Which outcome [1] did it give?
A: inactive

Q: What about the outcome [2] of the same molecule?
A: inactive

Q: And the outcome [11]?
A: inactive

Q: `C=C(C)CCO` was tested. Which outcome [1] did it give?
A: inactive

Q: What about the outcome [2] of the same molecule?
A: inactive

Q: With `O=C(NS(=O)(=O)/C=C/c1cccs1)c1ccc(F)cc1Br` as the molecule, how does the outcome [1] read?
A: inactive

Q: What about the outcome [12] of the same molecule?
A: inactive

Q: And the outcome [8]?
A: inactive

Q: With `Cc1c2ccccc2c(C)c2c1ccc1ccccc12` as the molecule, how does the outcome [1] read?
A: inactive

Q: And the outcome [3]?
A: inactive

Q: What does the source list for `OCCCCl`?
A: outcome [1]: inactive; outcome [2]: inactive

Q: For `CN(Cc1cnc2nc(N)nc(N)c2n1)c1ccc(C(=O)N[C@@H](CCC(=O)O)C(=O)O)cc1`, which outcome [1] is on record?
A: inactive

Q: What about the outcome [12] of the same molecule?
A: inactive

Q: How did the outcome [1] turn out when `O[Si](c1ccccc1)(c1ccccc1)c1ccccc1` was run?
A: inactive

Q: What about the AC50 [2] of the same molecule?
A: 10.6 µM (active)
